4-MU autofl: qHTS Assay for Spectroscopic Profiling in 4-MU Spectral Region | compound autofluorescence, 340/450 nm, 4-MU equivalents; active compounds read high | actives 11% (n = 59,000) | max dye-equivalent concentration, M; in the data active = max dye-equivalent concentration above about 10 nM; inconclusive = mostly about 1.1 nM to 9.6 nM
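Compounds in 100 mM Tris, pH 8.0, sat 15 min at room temperature before fluorescence was read at 340 nm excitation/450 nm emission; a per-plate six-point 4-MU standard curve converted signals to dye-equivalent concentration at each compound concentration.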
AID923: qHTS Assay for Allosteric/Competitive Inhibitors of Caspase-1: Spectroscopic Profiling in AFC Spectral Region; actives 1.1% (n = 75,000); compound fluorescence, AFC spectral region (405/520 nm); AID 923, 2007; Potency, µM (highest dose often 57.5 µM), inactives show top-dose fluorescence increase, hits mostly activators; also: potency is read from the fitted curve at half-maximal effect; 0% is about no effect
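Titrations up to 57 uM read every 20 sec for 3 min (405/520 nm) with 50 nM caspase 1 and 5 uM Ac-WEHD-AFC, pH 7.5 HEPES buffer. Fluorescence-vs-time intercept gave baseline, scaled against on-plate AFC standard.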
CRE-bla Fsk: Cell signaling CRE-BLA (Fsk stim); CHO CRE-bla reporter (cAMP response element driving beta-lactamase), forskolin EC10, beta-lactamase ratio; Potency, µM (doses to about 38.2 µM), for the others: at the highest dose activity change, negative = inhibition, actives largely listed as activators; actives 2.5% (n = 71,000); AID 662, 2007; active = well fitted activation curve with a large enough effect in the signal ratio, with a control signal flat, not every such curve was filed as active; inconclusive = small, poorly fitted or top-dose-only effect, or effect the other way, or a change in a side signal; the % refers to the signal ratio; also: potency is read from the fitted curve at half-maximal effect; % of control where 0% means no effect
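Using CellSensor CRE-bla CHO cells in Opti-MEM with 0.5% dialyzed FBS, compounds were titrated with EC10 NKH 477 for 3 h at 37 °C. CCF4 ratio (460/530 nm) gave %Activity; AC50 derived.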
A350 autofl: qHTS Assay for Spectroscopic Profiling in A350 Spectral Region; AID 590, 2007; actives 11% (n = 59,000); max dye-equivalent concentration, M; Compound autofluorescence, 340/450 nm, Alexa 350 dye-equivalents; active compounds read high; in the data active = max dye-equivalent concentration above about 10 nM; inconclusive = mostly about 1.1 nM to 9.6 nM
HADH2 inhib: qHTS Assay for Inhibitors of HADH2 (Hydroxyacyl-Coenzyme A Dehydrogenase, Type II); Potency, µM (top dose mostly 57.1 µM), without a hit: top-dose activity change, negative = inhibition, hits mostly inhibitors; recombinant HADH2, NADH fluorescence, beta-hydroxybutyryl-CoA; actives 3.4% (n = 73,000); AID 886, 2007; also: potency is read from the fitted curve at half-maximal effect; % is scaled to controls: 0 for no effect and ±100 for the full control effect; nearly all actives have a fitted effect of over 60% in size
Target sequence (Q99714 whole entry, looked up, one chain of several): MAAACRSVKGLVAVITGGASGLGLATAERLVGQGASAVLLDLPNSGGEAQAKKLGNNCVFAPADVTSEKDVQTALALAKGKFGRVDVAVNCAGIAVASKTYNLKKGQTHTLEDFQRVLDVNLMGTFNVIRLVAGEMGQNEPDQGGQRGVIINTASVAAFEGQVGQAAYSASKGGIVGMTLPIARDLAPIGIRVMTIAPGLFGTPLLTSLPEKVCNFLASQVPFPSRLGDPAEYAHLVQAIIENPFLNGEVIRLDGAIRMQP
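Buffer 100 mM Tris-HCl pH 9.0/0.01% Tween-20; HADH2 20 nM; NAD+ 1 mM; beta-hydroxybutyryl-CoA 90 uM (all final). 15 min cpd preincubation, RT.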
HSD17B inhib: qHTS Assay for Inhibitors of HSD17B4, hydroxysteroid (17-beta) dehydrogenase 4 | actives 7.6% (n = 75,000) | recombinant HSD17B10, NADH fluorescence kinetic | 3-hydroxyacyl-CoA dehydrogenase type-2 (Homo sapiens), Q99714 | Potency, µM (series often up to 57.1 µM), inactives show at the top dose activity change, negative = inhibition, usual class: inhibitors;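 also: the protocol describes HADH2 (HSD17B10) and not the HSD17B4 of the title; potency is read from the fitted curve at half-maximal effect; % is scaled to controls: 0 for no effect and ±100 for the full control effect; nearly all actives have a fitted effect of over 70% in size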
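Enzyme plus compound, 15 min room temperature; substrate mix added (NAD+ 1 mM, beta-hydroxybutyryl-CoA 90 uM final); plates read kinetically for NADH fluorescence. HADH2 was His-tagged, E. coli-derived, 20 nM.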
* = called active by the depositor; [ ] = another dose, or the depositor's remark. The list is not random: actives were taken first. Their share in the collection is about 14%. Unless noted, calls follow the shape of the dose curve; as a rule, active = well fitted curve in the direction sought with a large enough effect; inconclusive = small, poorly fitted or top-dose-only effect, or another doubt; inactive = no such curve, though single readings can be large; an effect the other way counts as inactive or inconclusive.

For CCOC(=O)C1=C(C(C)=O)C(c2cccnc2)C(C#N)=C(N)O1 (stereo not drawn) the results were 4-MU autofl 1.5e-08M* and A350 autofl 2e-08M*.
Screening O=S(=O)(O)c1cc(N=Nc2cccc3ccccc23)c(O)c2ncccc12 returned 4-MU autofl inactive, AID923 0%[11.5 µM], CRE-bla Fsk 3%[7.6 µM], A350 autofl inactive, HADH2 inhib -21%[11.4 µM] and HSD17B inhib -10%[11.4 µM].
Screening O=C1CCCC2=C1C(c1ccsc1)CC(=O)N2c1ccccc1 (stereo not drawn) returned 4-MU autofl inactive, AID923 -3%, CRE-bla Fsk -6%, A350 autofl inactive, HADH2 inhib -12% and HSD17B inhib 1%.
`CC(=O)Nc1nc(C)nc(-c2ccccc2OC(C)=O)n1` gave 4-MU autofl 1.4e-07M*, AID923 5%, CRE-bla Fsk inconclusive, A350 autofl 1.7e-07M*, HADH2 inhib -12% and HSD17B inhib -13%.
CCOC(=O)C1CCCN(C(=O)c2cc3c(C)nc4ccccc4c3o2)C1 (stereo not drawn) was read as 4-MU autofl 1.3e-08M*, AID923 -1%, CRE-bla Fsk inconclusive, A350 autofl 1.4e-08M*, HADH2 inhib -1% and HSD17B inhib -9%.
For Cc1ccc(C(C(=O)NC2CCCCC2)N(Cc2cccnc2)C(=O)C2COc3ccccc3O2)o1 (stereo not drawn) the results were 4-MU autofl inactive, AID923 2%, CRE-bla Fsk -6%, A350 autofl inactive, HADH2 inhib 2% and HSD17B inhib 10%.
Screening CCOCCCNCC(=O)Nc1ccccc1N1CCOCC1 returned 4-MU autofl inactive, AID923 1%, CRE-bla Fsk 6%, A350 autofl inactive, HADH2 inhib -4% and HSD17B inhib -8%.
Screening CCOc1ccc(CCNC(=O)c2oc3c(c2C)-c2[nH]ncc2CC3)cc1OCC returned AID923 8%, CRE-bla Fsk 2.5µM*, HADH2 inhib -6% and HSD17B inhib -4%.
Screening CC(=O)N1CCC2(CCN(Cc3cc(C(F)(F)F)cc(C(F)(F)F)c3)CC2)CC1 returned 4-MU autofl inactive, AID923 -1%, CRE-bla Fsk -5%, A350 autofl inactive, HADH2 inhib -1% and HSD17B inhib -6%.
Screening FC(F)(F)c1cc(CN2CCCC3(CCNCC3)C2)cc(C(F)(F)F)c1 returned 4-MU autofl inactive, AID923 1%, CRE-bla Fsk 1%, A350 autofl inactive, HADH2 inhib 7% and HSD17B inhib 5%.
Cc1ccc(S(=O)(=O)Oc2cc(S(=O)(=O)O)cc3cc(S(=O)(=O)O)cc(N)c23)cc1 was read as 4-MU autofl inactive, AID923 -1%[11.5 µM], CRE-bla Fsk 6%[7.6 µM], A350 autofl inconclusive, HADH2 inhib -13%[11.4 µM] and HSD17B inhib -2%[11.4 µM].
`CCCS(=O)(=O)N1CCC(C(=O)NCC2CCCO2)CC1` (stereo not drawn) gave 4-MU autofl inactive, AID923 0%, CRE-bla Fsk -2%, A350 autofl inactive, HADH2 inhib 7% and HSD17B inhib 2%.
For CCCCn1c(C)nc2c(=O)n(C)c(=O)[nH]c21 the results were 4-MU autofl 1.5e-08M*, AID923 -1%, CRE-bla Fsk 2%, A350 autofl 1.6e-08M*, HADH2 inhib 0% and HSD17B inhib -24%.
Cn1c(=O)cnc2cnc(OCc3ccccc3)nc21 was read as 4-MU autofl inactive, AID923 3%, CRE-bla Fsk 9%, A350 autofl inactive, HADH2 inhib -4% and HSD17B inhib -6%.
`CC(=O)c1cc(C#N)c(SCCC(C)C)nc1C` gave 4-MU autofl 1.6e-07M*, AID923 -2%, CRE-bla Fsk inconclusive, A350 autofl 1.6e-07M*, HADH2 inhib -14% and HSD17B inhib inconclusive.
For COC(=O)c1ccccc1COn1c(=O)c[n+]([O-])c2ccccc21 the results were 4-MU autofl 3.7e-08M*, AID923 0%, CRE-bla Fsk 6%, A350 autofl 3.6e-08M*, HADH2 inhib 7% and HSD17B inhib -24%.
CCN1C(=O)/C(=C/N(C)C)c2ccccc21 was read as 4-MU autofl 1.1e-08M*, AID923 0%, CRE-bla Fsk inconclusive, A350 autofl inconclusive, HADH2 inhib -15% and HSD17B inhib inconclusive.
Screening O=C(OCc1ccccc1)c1ccccc1 returned AID923 -1% and HSD17B inhib -3%.
For Cc1cc(NC(=O)C2CCC2)n(-c2ccccn2)n1 the results were 4-MU autofl inactive, AID923 -1%, CRE-bla Fsk 3.2µM*, A350 autofl inconclusive, HADH2 inhib 13% and HSD17B inhib 3%.
For CC(=O)OCCNC(=O)c1cc2ccccc2oc1=O the results were 4-MU autofl 1.9e-08M*, AID923 2%, CRE-bla Fsk inconclusive, A350 autofl 1.7e-08M*, HADH2 inhib inconclusive and HSD17B inhib 32µM*.
For COc1ccccc1N(CC(=O)Nc1cccnc1)S(C)(=O)=O the results were AID923 0%, CRE-bla Fsk inconclusive, HADH2 inhib 13%[11.4 µM] and HSD17B inhib 0%.
Cc1c(C(=O)NCc2ccccc2Cl)oc2c1C(=O)CCC2 was read as 4-MU autofl inactive, AID923 0%, CRE-bla Fsk 9%, A350 autofl inactive, HADH2 inhib 2% and HSD17B inhib -9%.
COc1cc(O)c(C(=O)c2ccccc2)cc1O was read as AID923 0% and HSD17B inhib 13µM*.
`COCCNC(=O)C(c1ccc(C)o1)N(C(=O)c1snc(C(N)=O)c1N)c1cccc(C)c1` (stereo not drawn) gave 4-MU autofl 1.7e-07M*, AID923 7%, CRE-bla Fsk -1%, A350 autofl 1.4e-07M*, HADH2 inhib 1% and HSD17B inhib 32µM*.
`c1ccc(C2[C@H]3CN(CC4CCCCC4)[C@H](c4ccccc4)C34CC2(c2cccnc2)C4)cc1` (stereo partly drawn) gave AID923 0% and HSD17B inhib -7%.

Screening results deposited in PubChem BioAssay by National Center for Advancing Translational Sciences (NCATS).
